p97 ATPase inh = human p97 ATPase inhibition; AID 1481; P55072; inhibition, % at 8 µM; recombinant p97 ATPase, Kinase-Glo ATP luminescence, 3 h; 220,000 compounds, 0.42% hits; in the data active = inhibition above about 15%
DTT redox prof = compounds producing H2O2 with reducing agent – biochemical, NIH compound library profiling, artefact control for MLSCN library redox annotation, primary screen; DTT-dependent redox cycling H2O2, phenol red/HRP absorbance; 100% = 100 µM peroxide control, 0% = buffer; activation, % at 10 µM; 200,000 compounds, 0.03% hits;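 active = activation of at least 50% relative to the plate's high and low controls in the primary single-dose screen; inactive = activation below 50%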;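 note: compound incubated with DTT at 0.8 mM final as the reducing agent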
Furin inh = inhibitors of human furin; inhibition, % at 20 µM or 30 µM; purified furin, fluorogenic substrate cleavage; 220,000 compounds, 0.061% hits; P09958; in the data active = inhibition above about 25%
SUMO HTRF inh = blocks human SUMOylation mediated by UBC9. HTRF SUMOylation assay, SAE1/SAE2 + UBC9, in vitro. inhibition, % at 35 µM. 290,000 compounds, 0.36% hits; in the data active = inhibition above about 50%, passing the limit was not always enough; inconclusive = no clear call, values can overlap the other calls
FAS-TE inh = blocks the thioesterase domain of human fatty acid synthase; recombinant FAS-TE, OMFH fluorogenic substrate, fluorescence endpoint; inhibition, % at 15 µM; 360,000 compounds, 0.67% hits; AID 602261;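 active = compounds whose normalised, plate-corrected inhibition of enzyme fluorescence in the single-dose primary screen is 50% or more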
PKD1 inh = PKD1 (human) kinase inhibition. 200,000 compounds, 0.056% hits. PKD1 kinase fluorescence polarization assay. inhibition, % (no concentration beside the values); in the data active = inhibition above about 50%
p97 confirm = confirmation of human p97 ATPase inhibitors; shares compounds with p97 ATPase inh; recombinant p97 ATPase, Kinase-Glo ATP luminescence; inhibition, % at 8 µM; 760 compounds, 44% hits; AID 1517;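 active = percent inhibition of p97 ATPase above a set limit, the primary screen's mean plus 3 SD, cut at about 15% in these data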
Hits are given with their value; . = inactive; ? = inconclusive; / = no result shown. The list is not random: actives were taken first. Their share in the collection is about 1.2%.

SMILES | p97 ATPase inh | DTT redox prof | Furin inh | SUMO HTRF inh | FAS-TE inh | PKD1 inh | p97 confirm
COc1ccc(/C=N/NC(=O)c2cc(O)c(O)c(O)c2)cc1Cn1cc([N+](=O)[O-])cn1 | 17 | . | . | . | . | . | 31
CC(C)C(OC(=O)C1=Cc2ccccc2OC1)C(=O)NCC1CCCO1 (configuration not stated) | / | / | / | / | . | / | /
COc1cc2c(cc1OC)C(C)N(C(=O)c1cccs1)CC2 (configuration not stated) | 15.6 | . | . | . | . | . | 20.5
Cc1cc(C)c(C#N)c(SCS(=O)Cc2ccccc2)n1 (configuration not stated) | . | . | . | . | . | . | /
Cn1c(CC(=O)NCCO)c(Sc2ccccc2)c2ccccc21 | . | . | . | . | . | . | /
CCCCc1c(C)nc2nc(SCc3ccc(Cl)cc3)[nH]n2c1=O | / | / | / | . | . | / | /
Cc1[nH][nH]c(=O)c1C(c1ccc(-c2ccc(C(=O)O)cc2)o1)c1c(C)[nH][nH]c1=O | 24.6 | . | . | / | . | . | .
O=C(Nc1cc(Cl)ccn1)C1(c2ccccc2)CC1(Cl)Cl (configuration not stated) | 16.7 | / | . | . | . | / | 25.1
Cc1cc(/C=C(/C#N)c2nc3ccccc3[nH]2)c(C)n1-c1cc(C(=O)O)cc(C(=O)O)c1 | 17 | . | . | . | . | . | .
CCOC(=O)C1=C(C)NC(C)=C(C(=O)OCC)C1C(=O)OCC(=O)Nc1ccc(NC(C)=O)cc1 | / | / | / | / | . | / | /
CSc1nc(N)nc2c1ncn2CC(=O)NCCNc1ccc([N+](=O)[O-])cn1 | / | / | / | / | . | / | /
COc1ccc(C2=NS(=O)(=O)N(C)C(C(=O)N3CCc4ccccc4C3)=C2)cc1OC | / | / | / | . | . | / | /
COC(=O)COc1ccc(=O)n(-c2ccccc2)n1 | 17.6 | . | . | . | . | . | .
Cn1c(C(=O)N2CCOCC2)cc2c(=O)n3ccccc3nc21 | / | / | / | ? | . | / | /
Cc1ccc(C)c(OCCC(=O)N(C)CC(=O)Nc2c(C)cccc2C)c1 | / | / | / | / | . | / | /
Clc1ccccc1C1CC(c2ccccc2)=Nc2ccccc2N1 (configuration not stated) | 14.9 | / | . | . | . | / | .
CCCCN(CC)C(=O)c1ccc(Cl)c(Cl)c1 | . | . | . | . | . | . | /
CSC1=C(C#N)C(=O)NC(c2ccc(Cl)cc2)S1 (configuration not stated) | 17.6 | / | . | . | . | / | 30.8
Cc1ccc(NC(=O)CSC2=C(C#N)C(c3ccco3)C3=C(CCCC3=O)N2)cc1 (configuration not stated) | . | . | . | . | . | . | /
CCOC(=O)C1CCN(C(=O)Nc2ccc3c(c2)nc(C)n3C)CC1 | . | . | . | . | . | . | /
C/C(CCc1ccco1)=N\NC(=O)CNc1cccc2ccccc12 | . | . | . | . | . | . | /
CCn1c2ccccc2c2c3ncc4cccn4c3ccc21 | 15 | / | . | . | . | / | .
Cc1csc2c(=O)sc(NC(=O)c3ccc(F)cc3)nc12 | . | / | . | . | . | / | /
Cc1noc(C)c1NC(=O)N(C)C[C@H]1Oc2c(NC(=O)NC(C)C)cccc2C(=O)N([C@H](C)CO)C[C@@H]1C | / | / | / | / | . | / | /
O=C(Nc1cccc(NC(=O)c2cccs2)c1)c1ccc([N+](=O)[O-])o1 | 18 | / | . | . | . | / | 25
SMILES | p97 ATPase inh | DTT redox prof | Furin inh | SUMO HTRF inh | FAS-TE inh | PKD1 inh | p97 confirm
S=C(Nc1ccc2nsnc2c1)N1CCCC1 | 21 | . | . | . | . | . | .
O=S(=O)(c1ccc(Cl)cc1)c1snnc1-c1ccccc1 | 15.8 | . | . | . | . | . | .
O=C(Nc1ccc(Cl)cn1)C1C(c2ccccc2)C1(Cl)Cl (configuration not stated) | 16.7 | . | . | . | . | . | 23.1
Cc1c(C(=O)c2no[n+]([O-])c2C(=O)c2cnn(C)c2C)cnn1C | 33.8 | . | . | . | . | . | 36.2
O=C(COC(=O)c1ccc([N+](=O)[O-])o1)NCCc1ccccc1 | / | / | / | / | . | / | /
COc1cc2c(cc1NC(=O)CSc1nnc(Cc3cccs3)n1C)oc1ccccc12 | 21.6 | . | . | . | . | . | 16.5
COC(=O)Cc1csc(Nc2ccccc2)n1 | . | . | . | . | . | . | /
Cc1ccccc1-c1nnnn1C1CCS(=O)(=O)C1 (configuration not stated) | . | . | . | . | . | . | /
N#Cc1c(-c2cccs2)cc(-c2cccs2)[nH]c1=O | 16 | / | . | . | . | / | 15
Cc1ccc(C)c(COC(=O)c2cc([N+](=O)[O-])ccc2N2CCOCC2)c1 | / | / | / | / | . | / | /

Compound activity deposited in PubChem by several laboratories.
